We go through 14 sequences from the supplement of paper PMC6555819.

Test in all cases: PBM binding z-score (relative to random genomic background probes); higher = stronger binding; sequences stand for … in GC…GCGATTGACAGCGTAGAATGAAGG
In assay [1] the test system is RARb homodimer (NR concentration 270 nM). A digest of the protocol: (§1)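 On custom Agilent 4×180K arrays, double-stranded probes with 34-nt variable regions carried direct-repeat seeds, single-nucleotide variants, half-site ablations or random human genomic background. Ligand-free nuclear receptor dimers were applied for 1 h, and binding was read with antibodies against each partner (one per run). Binding z-scores come from regression-normalized fluorescence, with the random background probes as reference.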

The test system of assay [2] is RARg:RXRa (NR concentration 270 nM, RXRa partner concentration 90 nM). A digest of the protocol:
as §1

In assay [3] the test system is RARg homodimer (NR concentration 270 nM). A digest of the protocol:
as §1

In assay [4] the test system is RXRa DBDmut IVT, anti-RXR (DBD mutation: RXRa K156A/R161A, NR concentration 90 nM). The method, boiled down:
as §1

The test system of assay [5] is RXRa homodimer (NR concentration 180 nM). A digest of the protocol:
as §1

Assay [6] relates to THRa:RXRa (NR concentration 90 nM, RXRa partner concentration 90 nM). The method, boiled down:
as §1

Assay [7] relates to THRa homodimer (NR concentration 90 nM). A digest of the protocol: as §1
The subject of assay [8] is VDR homodimer (NR concentration 270 nM). A digest of the protocol: as §1

Take GCTTACGGGTCAAAGGTTATATCATGAATAGAAT: the PBM binding z-score in assay [1] amounted to 3.32; in assay [2], 6.74; in assay [3], 4.71; in assay [4], 2.66; in assay [5], 9.55; in assay [6] it was 4.12. Besides, the PBM binding z-score is 0.113 in assay [7] and 2.09 in assay [8].

As for AAAGACAGGTGATGAAGGTAACTCAGGCTATCAT, the PBM binding z-score in assay [1] was 0.516; in assay [2] it was 0.231; in assay [3] it was 0.563; in assay [4], -0.304; in assay [5] it was 0.572; in assay [6], 1.23. The PBM binding z-score in assay [7] was 0.466; in assay [8], 0.111.

Regarding GCGAATGGGGCATCAGCAGGTTACCATAACTTAA, the PBM binding z-score in assay [1] was 0.462; in assay [2], 0.664; in assay [3], 0.351; in assay [4], 0.119; in assay [5] it was 0.257; in assay [6], 0.795. In addition, the PBM binding z-score in assay [7] is 0.03; in assay [8] it was -0.224.

Turning to CCTCGGAGGACAACATGAGGTCAGAGCTGCCAGA, the PBM binding z-score in assay [1] came out at 3.88; in assay [2], 3.49; in assay [3], 3.52; in assay [4], 1.15; in assay [5], 2.13; in assay [6], 4.08. The PBM binding z-score worked out at 3.51 in assay [7] and 2.43 in assay [8].

For TCTAGTTGCTCAAAGGTCACACACTCGAAATGCG, the PBM binding z-score was 5.02 in assay [1]; 5.93 in assay [2]; 5.78 in assay [3]; 1.88 in assay [4]; 6.66 in assay [5]; 3.76 in assay [6]. Besides, the PBM binding z-score in assay [7] worked out at 1.89; in assay [8], 2.12.

Turning to AATACAGGGTCATCGTAGGACAGAGTACGCACAG, the PBM binding z-score in assay [1] worked out at 3.3; in assay [2], 5.62; in assay [3], 5.18; in assay [4], 3.38; in assay [5], 6.61; in assay [6], 4.82. The values for the PBM binding z-score in assay [7] and in assay [8] were 1.71 and 4.11, respectively.

Take CCAACTAGGTCAAGAGGTCAAAGTCCGCTTCCCG: the PBM binding z-score in assay [1] was 5.51; in assay [2] it was 8.12; in assay [3] it was 7.31; in assay [4], 2.99; in assay [5] it was 8.12; in assay [6] it was 4.24. The PBM binding z-score stood at 2.47 in assay [7] and 4.94 in assay [8].

As for CAAACTAGGTAACCGGAAGGTCAAAGTCCGCATG, the PBM binding z-score in assay [1] came to 4.17; in assay [2], 4.35; in assay [3] it was 3.57; in assay [4] it was 0.531; in assay [5], 3.79; in assay [6] it was 3.26. Further, the values for the PBM binding z-score in assay [7] and in assay [8] were 1.44 and 2.22, respectively.

For the sequence CGAACGAGGGCACGAGTTGATAGCAAATGCCGAT, the PBM binding z-score worked out at 1.05 in assay [1]; 1.8 in assay [2]; 1.98 in assay [3]; 2.18 in assay [4]; 1.49 in assay [5]; 1.84 in assay [6]. Also, the figures for the PBM binding z-score in assay [7] and in assay [8] were 0.134 and 1.58, respectively.

Take CGTCCAAGGTCAAAGGTCAGTGTAGAGATGACGG: the PBM binding z-score in assay [1] came to 5.37; in assay [2], 8.64; in assay [3], 8.04; in assay [4], 3.99; in assay [5], 10.1; in assay [6] it was 4.77. Further, the PBM binding z-score in assay [7] is 2.77; in assay [8], 3.86.

For ACTAGCAGGCCCAGGGTCACTCAAGATTAGTCCG, the PBM binding z-score in assay [1] was 2.58; in assay [2], 2.39; in assay [3], 2.01; in assay [4], -0.284; in assay [5] it was 2.78; in assay [6], 2.73. The PBM binding z-score in assay [7] is 1.17; in assay [8], 1.14.

In the case of CCGACTGGGGCAAGGTTATCATAACGCACAGCCA, the PBM binding z-score in assay [1] is 1.27; in assay [2], 1.03; in assay [3] it was 1.08; in assay [4], 0.0521; in assay [5], 1.12; in assay [6], 1. Also, the PBM binding z-score in assay [7] turned out to be 0.224; in assay [8], 0.128.

Turning to AGTCAAAGTTCATCTAGGTAAGGTAAGATATGCT, the PBM binding z-score in assay [1] is 4.03; in assay [2], 5.32; in assay [3], 5.79; in assay [4] it was 4.64; in assay [5], 4.38; in assay [6], 3.19. For the same sequence, the PBM binding z-score was found to be 0.886 in assay [7] and 4.84 in assay [8].

As for TCTATCAGTTGAAGGGCAACCGACGAGTCCGTTT, the PBM binding z-score was 1.44 in assay [1]; 0.695 in assay [2]; 0.748 in assay [3]; 1.11 in assay [4]; 0.849 in assay [5]; 0.16 in assay [6]. Further, the results for the PBM binding z-score in assay [7] and in assay [8] were 0.0373 and 1.44, respectively.
